# From ChEMBL document CHEMBL4513216, “Probing the Open Global Health Chemical Diversity Library for Multistage-Active Starting Points for Next-Generation Antimalarials” (ACS Infect Dis, 2020)
# In all, about 69,000 compounds went through this assay and about 8,600 (12%) showed an effect of 50% or more. The full list was thinned out, with strong results kept by preference.
# System: Plasmodium berghei
# Test: Screen against P. berghei liver stage (PbLuc), transformed with Luciferase, at 10uM
# Assay type: functional, HepG2
# Details: tested at 10 uM
row,SMILES,INHIBITION
1,COCCC1COC2(CCN(C(=O)c3ccsc3)CC2)C1 (stereo unspecified),57.9%
2,CCc1cc(=O)n(CC(=O)N2CCC(C)CC2)c(-c2ccccc2)n1,57.3%
3,COCCOCC(=O)N1C[C@@H]2CC[C@H](Oc3ccccc3)[C@@H]2C1,7.52%
4,CCN1C[C@H]2C3(CCN(S(C)(=O)=O)CC3)CC[C@@]2(C(=O)N(C)C)C1,44.8%
5,CCC(CC)C(=O)N1CCOC2(COCCN(CC(=O)NC)C2)C1 (stereo unspecified),-13%
6,OC1(CN2CCCC2)COCCN(c2ncnc3[nH]ccc23)C1 (stereo unspecified),19.3%
7,O=C(Cc1ccsc1)N1CCc2ncc(Cn3cccn3)n2CC1,42.7%
8,CN(C)C(=O)NCc1ncn2c1CN(Cc1ccco1)CCC2,28.2%
9,CCc1nc(C2CCCN2C(=O)c2cc[nH]n2)no1 (stereo unspecified),58.5%
10,CC(C)COc1cncc(NC(CO)c2ccco2)n1 (stereo unspecified),45.6%
11,CC(=O)NCCNC(=O)NCc1ccc(-n2ccc(C(F)(F)F)n2)cc1,-12.1%
12,CCC(C)NC(=O)CCNC(=O)Nc1ccc(-n2cncn2)c(F)c1 (stereo unspecified),22.69%
13,Cc1ccc(N(C)C2CCN(C(=O)c3n[nH]c4c3CCC4)CC2)nn1,-20.3%
14,CCN(CC)C(=O)c1ccc(Cl)c(NC(=O)c2cnc(C)cn2)c1,51.2%
15,COC(=O)c1cccc(C(=O)N2CCN(C(=O)N(C)C)CC2(C)C)c1,68.6%
16,Cc1noc(-c2ccnc(Oc3ccccc3CN3CCCCC3)c2)n1,56.3%
17,CN(C)c1nccc(-c2cnc(N(C)C)[nH]c2=O)n1,13%
18,Cc1cccc(CN2CC[C@H]3OCC[C@@]3(C(=O)N3CCOCC3)C2)n1,12.6%
19,Cc1ncc(C(=O)N2CCCC(C(=O)CCc3ccccc3)C2)s1 (stereo unspecified),16.3%
20,Fc1cnc(N2CCC3(COCc4cnc(NCC5CC5)nc43)C2)nc1 (stereo unspecified),-53.2%
21,COCC(=O)N1CCN(S(=O)(=O)c2ccccc2)[C@H]2CS(=O)(=O)C[C@H]21,25.8%
22,Fc1cnc(N2CCCC3(COCCN(c4nccs4)C3)C2)nc1 (stereo unspecified),29.4%

row,SMILES,INHIBITION
1,O=C(NCc1cccnc1)c1nc2c(s1)CCCN2c1ncccn1,26.3%
2,Cc1[nH]c2ccccc2c1-c1ccnc(NCCN2CCCCC2)n1,61.9%
3,CC(=O)N1CC2(CCN(Cc3ccc(Cl)cc3)C2)Cc2ccccc21 (stereo unspecified),57.3%
4,Cc1ccc([C@H]2CN(C(=O)CC3CCC3)C[C@@H]2N)o1,-92.8%
5,C[C@H]1CN(C(=O)c2ccoc2)C[C@@]12CCN(CCN(C)C)C2=O,-80%
6,CCOc1ccccc1C(=O)NC(CC(=O)O)c1cccs1 (stereo unspecified),13.3%
7,O=c1[nH]c2ncccc2n1C1CCCC1,9%
8,Cc1cc2n(n1)CC(CNCc1cnn(C)c1)CN2 (stereo unspecified),33.7%
9,Cc1ccc(C(=O)NCCCn2cncn2)c(=O)[nH]1,4.41%
10,CCOc1cc(C=Cc2ncc(C(=O)NC)s2)ccc1OC,72.2%
11,CN(C)[C@@H]1CCN(c2ncc(F)cn2)[C@H]1Cc1ccncc1,-42.9%
12,CCn1nc(C)c(CN(CCCN(C)C)Cc2ccccn2)c1C,-37.4%
13,NC(=O)CCC1CCCN(c2ccc3c(Cl)ccnc3c2F)C1 (stereo unspecified),38%
14,CN(C)c1cc2c(nn1)CCN(C(=O)C1CCCc3ccccc31)C2 (stereo unspecified),5.03%
15,COCCn1cnnc1C1CCCN(C(C)C)C1 (stereo unspecified),-16.5%
16,CC(O)CNCc1ccccc1C(F)(F)F (stereo unspecified),37.7%
17,Cc1[nH]c(=O)[nH]c(=O)c1CN1CCCC(CCc2ccccc2)C1 (stereo unspecified),-38.2%
18,CCc1ccc(C(=O)O)cc1S(=O)(=O)N(C)c1cccc(C)c1,59.1%
19,CCCS(=O)(=O)N1CCOC2(CCCN(c3ccccn3)C2)C1 (stereo unspecified),11.4%
20,COc1cccc([C@@H]2N[C@H](c3nccs3)Cc3ccsc32)c1OC,49.2%
21,O=C([C@@H](O)Cc1ccccc1)N1CCCn2cncc2C1,18.6%
22,O=C(NCc1cn2c(n1)CN(Cc1cccnc1)CC2)C1CCC1,26.3%

row,SMILES,INHIBITION
1,O=C(Nc1ccccc1)[C@H]1C[C@H]2CN(Cc3cccnc3)C[C@@H]1O2,59%
2,O=C(C1CCOCC1)N1C[C@H]2CCC[C@@]2(COCc2ccccn2)C1,53%
3,Cc1nc(-c2nnc[nH]2)sc1C(=O)N1CCCC1Cn1cccn1 (stereo unspecified),-1.45%
4,Cn1nc(CN2CCCCC2)c2c1CN(C(=O)c1cccc(Cl)c1)C2,-41.8%
5,CCOC(=O)Cn1c(=O)c(OCC)nc2cnccc21,42.6%
6,O=C(O)C1(n2ccc(-c3ccco3)n2)CCN(Cc2cccs2)CC1,43.4%
7,CC(C)c1cc(N(C)Cc2noc(C3CCCC3)n2)n2nccc2n1,46.4%
8,CCC(NC(=O)C1CCN(S(C)(=O)=O)CC1)c1ccc(OC)c(C)c1 (stereo unspecified),23.5%
9,O=C(C1SCCc2ccccc21)N1CCC(O)CC1 (stereo unspecified),50.8%
10,COc1ccc(C2CC(=O)Oc3cc(C)[nH]c(=O)c32)cc1O (stereo unspecified),15.4%
11,Cc1oc(-c2ccco2)nc1CN1CCc2cncnc2C1,45.4%
12,CCc1nccn1C1CCCN(C(=O)c2ccc(-n3ccnc3)cc2)C1 (stereo unspecified),33.3%
13,Cc1ccc(S(=O)(=O)Nc2ccc(=O)n(C)c2)c(Br)c1,77%
14,CCN(CC(=O)NC1(C)CCS(=O)(=O)C1)Cc1ccc(OC)c(F)c1 (stereo unspecified),-9.37%
15,CCN(c1ccc(C(=O)N2CCCC2c2cnn(C)c2)cn1)C(C)C (stereo unspecified),48.4%
16,Cc1csc(C(C)(C)NCCNS(C)(=O)=O)n1,-1.75%
17,COc1c(CNCc2ccnc(N3CCCCC3)c2)c(C)nn1C,87.3%
18,Cc1nc(CN(C)Cc2cc3c(cc2OC(F)F)OCO3)oc1C,11.3%
19,CCSc1ncc(CN2CCN(c3ccc(C#N)cc3)C(=O)C2)cn1,3.73%
20,Cc1ccc(NC(=O)N2CCCC(O)C2)c(Br)c1 (stereo unspecified),-86.5%
21,c1ccc(N2CCC(NCCc3ccc(-n4cccn4)cc3)CC2)nc1,-15.3%
22,COCC(c1cccc(C(F)(F)F)c1)N(C)C(=O)c1ccco1 (stereo unspecified),48.45%

row,SMILES,INHIBITION
1,O=C(COc1ccccc1)N(Cc1ccncc1)C1CC1,61.9%
2,COCC(=O)N1CCC(c2nc3ccc(N4CCOCC4)cn3n2)CC1,45.2%
3,CS(=O)(=O)N[C@H]1CN(CCOCc2ccccc2)C[C@@H]1C1CC1,15%
4,CSc1ccc(CN2CCn3nc(CNC(C)=O)cc3C2)cc1,-89.3%
5,CNS(=O)(=O)CCn1cc(-c2cc3c(cc2OC)CCC3)nn1,37.3%
6,CCOc1cncc(NCCc2nnc3ccccn23)n1,43.4%
7,COCCNc1nc(N2CCOCC2)nc2nccnc12,-2.93%
8,COc1cccc(CN2CCCCC2CN2CCOCC2)c1F (stereo unspecified),60.4%
9,CCOCC(=O)N1C[C@@H]2CC[C@H]1CN(C(=O)c1ccncc1)C2,-30.7%
10,O=c1cc(Cn2ccnc2)nc2n1CCCN(Cc1ccncc1)C2,-32%
11,CCNc1ncc(C(=O)Nc2nnc(N3CCCCC3)[nH]2)s1,51.1%
12,CN1CCO[C@H]2CN(C(=O)c3ccoc3)C[C@H]21,54.4%
13,CN(C)c1ccc(CN2CCN(c3ccc(C#N)cc3)C(=O)C2)cn1,18.9%
14,COCCN1CCC(NCc2cccc(C)c2)C1 (stereo unspecified),15.6%
15,COCCN1C[C@@H]2[C@@H](OC)CCN(C(=O)c3cccc(OC)c3)[C@@H]2C1,11.6%
16,Cc1ccc2c(c1)C(=O)NCC1(CCN(C(=O)c3scnc3C)CC1)O2,15.9%
17,COc1ccc(C(=O)N2CC[C@@]3(O)CCCC[C@H]3C2)cc1OC,44.3%
18,Cc1cccc(N2CC[C@H]3CO[C@H](CN(C)Cc4ccco4)[C@H]3C2)n1,46.4%
19,COc1cc(N2CCc3ncnc(-c4ccncc4)c3CC2)ncn1,33%
20,CC1(C2CCN(CCCC(=O)O)CC2)CN(Cc2ccccc2)C(=O)O1 (stereo unspecified),7.52%
21,O=C(NC1CCCC1)C1CCN(c2cc(-n3ccnc3)ncn2)CC1,48%
22,CCC(C)NC(=O)CCc1ccc(OCC(F)(F)F)c(OC)c1 (stereo unspecified),31.9%

row,SMILES,INHIBITION
1,C[C@H](NC(=O)Cc1csc(-c2cccc(Cl)c2)n1)C(=O)O,35%
2,COCCN1CCOCC2(CCCN(Cc3cccc(F)c3)C2)C1 (stereo unspecified),46.9%
3,c1cc(CNc2nnc(Cc3ccsc3)o2)cs1,-86.6%
4,Cn1c(CN2CCC(N3CCNC3=O)CC2)cc(=O)n(C)c1=O,29%
5,O=C(CCCN1C(=O)CCC1=O)NCC1(c2ccccc2)CCC1,-9.37%
6,Cc1ccc(CN2CCC(O)(Cn3ccc4ncccc43)CC2)o1,28%
7,CS(=O)(=O)N1CCc2sc(C(=O)NCCc3ccccn3)cc21,-47.8%
8,COCCCC(=O)NS(=O)(=O)c1ccc2c(c1)OCCCO2,38.6%
9,CC(C)NC(=O)c1ccc2c(c1)nc1n2CCN(Cc2ccco2)C1,-11.4%
10,Cc1cccc(CN2CCc3ncnc(N4CCCC4)c3CC2)n1,-27.4%
11,CC(C)c1nc(CN2CCC(CO)CC2)cs1,23.4%
12,CCOc1no[n+]([O-])c1-c1ccccc1,36.9%
13,CCOCC(=O)N1CCC2(CC1)COCCN2CCN(C)C,-3.33%
14,c1cnc(N2CCc3onc(CN4CCOCC4)c3C2)cn1,12.6%
15,O=C(NCC(=O)N1CCCCC1)c1ccoc1,17.3%
16,COc1ccc(N2CCC(N(C)C(C)C(=O)N(C)C)CC2)cc1 (stereo unspecified),45.3%
17,CCOc1ccc(S(=O)(=O)N(CCOC)Cc2ccncc2)cc1F,58.8%
18,CC1=C(C(=O)NCCc2n[nH]c3c2CCCC3)C(C)NC(=O)N1 (stereo unspecified),-22.3%
